In article PMC7862700, “An all-to-all approach to the identification of sequence-specific readers for epigenetic DNA modifications on cytosine” one finds binding signal data, which are given here for one sequence.

Holding throughout (assay): DAPPL (digital affinity profiling via proximity ligation, sequencing); 10 mM Tris-HCl pH 7.5, 50 mM NaCl, 1 mM DTT, 4% glycerol, room temperature, 30 min; GST-TFs on glutathione beads, 16-mer random dsDNA library, 0.1% formaldehyde crosslink after washing; high values mean tight binding
Experiment [1] has as its target T1, FLI1 (Homo sapiens, UniProt Q01543 1-452).
T1 sequence: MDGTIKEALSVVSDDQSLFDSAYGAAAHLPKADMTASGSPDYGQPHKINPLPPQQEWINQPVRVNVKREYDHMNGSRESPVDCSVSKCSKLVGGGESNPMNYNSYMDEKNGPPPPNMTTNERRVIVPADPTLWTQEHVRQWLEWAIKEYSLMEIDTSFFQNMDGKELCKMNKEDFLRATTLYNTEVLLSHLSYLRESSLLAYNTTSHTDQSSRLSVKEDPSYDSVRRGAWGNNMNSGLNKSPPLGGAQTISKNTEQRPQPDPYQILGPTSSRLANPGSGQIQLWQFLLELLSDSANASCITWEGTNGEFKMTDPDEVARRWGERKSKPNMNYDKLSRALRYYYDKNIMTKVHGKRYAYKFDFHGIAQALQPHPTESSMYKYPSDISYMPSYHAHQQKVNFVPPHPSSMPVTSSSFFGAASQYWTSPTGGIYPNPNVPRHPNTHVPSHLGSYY
To be noted: protein: recombinant; tags: N-terminal GST; dsDNA, one strand shown. The method in brief:
(§1)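 A tag-only sample was pooled with DNA-barcoded human transcription factors that had been expressed in yeast as GST fusions and captured on glutathione beads. The pools were incubated for 30 min at room temperature with 200 nmole of a random double-stranded 16-mer DNA library in Tris/NaCl/DTT/glycerol buffer, then washed, crosslinked with 0.1% formaldehyde, proximity-ligated (BsaI/T4 ligase, 1 h, 37 °C), PCR-amplified and sequenced on an Illumina NextSeq500. Binding signal is each hexamer's read frequency for a factor divided by its frequency for the tag-only sample.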

The target of experiment [2] is T2, ELK1 (Homo sapiens, UniProt P19419 1-428).
T2 sequence: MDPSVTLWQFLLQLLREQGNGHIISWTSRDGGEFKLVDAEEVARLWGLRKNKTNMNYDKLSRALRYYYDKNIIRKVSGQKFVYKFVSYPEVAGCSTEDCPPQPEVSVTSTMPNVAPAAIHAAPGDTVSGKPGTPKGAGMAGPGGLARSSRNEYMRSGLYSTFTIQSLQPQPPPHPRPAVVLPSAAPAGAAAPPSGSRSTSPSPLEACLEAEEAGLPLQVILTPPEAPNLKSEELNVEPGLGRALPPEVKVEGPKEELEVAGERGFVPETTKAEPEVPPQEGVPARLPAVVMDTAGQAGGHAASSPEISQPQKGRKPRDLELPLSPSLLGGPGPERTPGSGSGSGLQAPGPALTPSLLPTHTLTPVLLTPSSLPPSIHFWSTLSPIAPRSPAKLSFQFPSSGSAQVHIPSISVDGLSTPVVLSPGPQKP
Conditions: protein: recombinant; tags: N-terminal GST; dsDNA, one strand shown. In short, it runs like this: as §1

The target in experiment [3] is T3, GABPA (Homo sapiens, UniProt Q06546 1-454).
T3 sequence: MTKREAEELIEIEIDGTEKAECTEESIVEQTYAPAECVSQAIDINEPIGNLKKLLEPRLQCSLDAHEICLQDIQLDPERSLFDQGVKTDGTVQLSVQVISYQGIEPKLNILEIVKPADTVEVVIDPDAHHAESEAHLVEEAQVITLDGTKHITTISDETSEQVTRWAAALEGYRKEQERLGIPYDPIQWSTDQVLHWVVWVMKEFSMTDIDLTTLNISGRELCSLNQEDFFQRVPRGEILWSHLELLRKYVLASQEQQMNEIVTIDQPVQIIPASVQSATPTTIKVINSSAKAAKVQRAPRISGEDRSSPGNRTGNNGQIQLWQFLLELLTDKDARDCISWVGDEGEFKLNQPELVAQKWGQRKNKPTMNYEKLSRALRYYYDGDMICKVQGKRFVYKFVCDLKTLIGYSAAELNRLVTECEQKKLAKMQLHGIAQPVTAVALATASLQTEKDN
Conditions: protein: recombinant; tags: N-terminal GST; dsDNA, one strand shown. The method in brief:
as §1

The target of experiment [4] is T4, ERG (Homo sapiens, UniProt P11308 1-479).
T4 sequence: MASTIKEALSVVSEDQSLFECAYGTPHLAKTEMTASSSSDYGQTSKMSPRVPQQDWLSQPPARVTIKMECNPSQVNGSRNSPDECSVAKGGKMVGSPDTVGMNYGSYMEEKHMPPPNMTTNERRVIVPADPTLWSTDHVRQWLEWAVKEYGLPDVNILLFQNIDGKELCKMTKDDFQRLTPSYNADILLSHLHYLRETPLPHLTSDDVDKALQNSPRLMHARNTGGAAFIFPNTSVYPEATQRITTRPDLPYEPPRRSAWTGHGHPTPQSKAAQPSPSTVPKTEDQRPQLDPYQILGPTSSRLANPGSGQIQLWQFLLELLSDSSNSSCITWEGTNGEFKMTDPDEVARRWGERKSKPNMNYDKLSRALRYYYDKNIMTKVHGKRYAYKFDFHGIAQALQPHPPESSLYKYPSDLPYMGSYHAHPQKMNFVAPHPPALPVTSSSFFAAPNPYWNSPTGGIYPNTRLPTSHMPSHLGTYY
To be noted: protein: recombinant; tags: N-terminal GST; dsDNA, one strand shown. The method in brief: as §1

For experiment [5], the target named is ELF1 (Homo sapiens, UniProt P32519 1-619). To be noted: protein: recombinant; tags: N-terminal GST; dsDNA, one strand shown. The method in brief:
as §1

In experiment [6] the target is T5, EHF (Homo sapiens, UniProt Q9NZC4 1-300).
T5 sequence: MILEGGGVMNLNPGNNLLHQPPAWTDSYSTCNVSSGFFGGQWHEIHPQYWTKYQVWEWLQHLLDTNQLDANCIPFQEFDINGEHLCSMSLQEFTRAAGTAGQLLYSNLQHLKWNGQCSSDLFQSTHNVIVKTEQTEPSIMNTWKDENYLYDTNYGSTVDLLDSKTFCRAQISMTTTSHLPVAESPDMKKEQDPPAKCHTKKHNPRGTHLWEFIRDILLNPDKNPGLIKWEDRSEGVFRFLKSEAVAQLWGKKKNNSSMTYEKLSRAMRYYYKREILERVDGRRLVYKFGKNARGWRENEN
To be noted: protein: recombinant; tags: N-terminal GST; dsDNA, one strand shown. The method in brief:
as §1

For experiment [7], the target named is SPI1 (Homo sapiens, UniProt P17947 1-270). Conditions: protein: recombinant; tags: N-terminal GST; dsDNA, one strand shown. In short, it runs like this:
as §1

Experiment [8] addresses SPIB (Homo sapiens, UniProt Q01892 1-262). Conditions: protein: recombinant; tags: N-terminal GST; dsDNA, one strand shown. The method in brief: as §1
Experiment [9] deals with T6, ELK3 (Homo sapiens, UniProt P41970 1-407).
T6 sequence: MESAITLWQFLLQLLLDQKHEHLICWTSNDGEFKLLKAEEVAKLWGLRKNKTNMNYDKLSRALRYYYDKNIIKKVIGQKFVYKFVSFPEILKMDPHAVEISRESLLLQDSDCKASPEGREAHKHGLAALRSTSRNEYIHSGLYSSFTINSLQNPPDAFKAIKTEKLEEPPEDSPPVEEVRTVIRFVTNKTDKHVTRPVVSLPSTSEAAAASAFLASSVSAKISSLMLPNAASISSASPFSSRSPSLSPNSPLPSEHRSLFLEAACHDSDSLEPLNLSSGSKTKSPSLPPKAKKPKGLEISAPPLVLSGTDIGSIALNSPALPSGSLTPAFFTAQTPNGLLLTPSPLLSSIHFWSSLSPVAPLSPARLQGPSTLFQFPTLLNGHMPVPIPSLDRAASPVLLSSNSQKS
Conditions: protein: recombinant; tags: N-terminal GST; dsDNA, one strand shown. In short, it runs like this:
as §1

Experiment [10] concerns the target T7, FEV (Homo sapiens, UniProt Q99581 1-238).
T7 sequence: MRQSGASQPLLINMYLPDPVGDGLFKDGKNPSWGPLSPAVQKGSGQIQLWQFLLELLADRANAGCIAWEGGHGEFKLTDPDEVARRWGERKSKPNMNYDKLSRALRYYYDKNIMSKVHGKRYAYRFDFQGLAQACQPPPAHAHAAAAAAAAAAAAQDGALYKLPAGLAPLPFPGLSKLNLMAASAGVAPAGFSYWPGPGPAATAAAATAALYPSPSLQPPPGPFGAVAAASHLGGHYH
To be noted: protein: recombinant; tags: N-terminal GST; dsDNA, one strand shown. In short, it runs like this:
as §1

For experiment [11], the target named is ETV5 (Homo sapiens, UniProt P41161 1-510). To be noted: protein: recombinant; tags: N-terminal GST; dsDNA, one strand shown. The method in brief:
as §1

For experiment [12], the target named is HSF1 (Homo sapiens, UniProt Q00613 1-529). To be noted: protein: recombinant; tags: N-terminal GST; chain copies: 3; dsDNA, one strand shown. The method in brief: as §1
Chain of HSF1 (Q00613 whole entry): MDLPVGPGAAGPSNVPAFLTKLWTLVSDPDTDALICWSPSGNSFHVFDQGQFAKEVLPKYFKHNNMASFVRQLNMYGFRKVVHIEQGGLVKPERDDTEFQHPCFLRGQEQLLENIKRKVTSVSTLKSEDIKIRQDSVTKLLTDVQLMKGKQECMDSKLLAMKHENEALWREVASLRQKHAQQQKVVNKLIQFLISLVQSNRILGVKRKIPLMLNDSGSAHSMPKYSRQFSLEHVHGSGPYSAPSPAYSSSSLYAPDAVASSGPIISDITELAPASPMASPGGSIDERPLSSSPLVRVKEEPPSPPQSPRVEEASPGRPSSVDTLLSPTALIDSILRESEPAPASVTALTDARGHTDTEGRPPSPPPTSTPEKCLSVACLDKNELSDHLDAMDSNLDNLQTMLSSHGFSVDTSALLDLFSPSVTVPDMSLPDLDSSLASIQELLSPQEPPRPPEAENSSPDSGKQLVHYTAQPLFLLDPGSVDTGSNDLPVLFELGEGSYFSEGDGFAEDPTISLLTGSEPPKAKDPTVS
Experiment [13] has as its target T8, SPIC (Homo sapiens, UniProt Q8N5J4 1-248).
T8 sequence: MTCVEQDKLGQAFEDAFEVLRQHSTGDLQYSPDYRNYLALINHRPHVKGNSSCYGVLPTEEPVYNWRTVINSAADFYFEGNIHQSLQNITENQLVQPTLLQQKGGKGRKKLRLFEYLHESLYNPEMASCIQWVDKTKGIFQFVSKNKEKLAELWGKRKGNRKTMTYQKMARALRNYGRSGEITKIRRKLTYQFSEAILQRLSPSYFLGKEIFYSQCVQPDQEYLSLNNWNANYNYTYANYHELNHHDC
To be noted: protein: recombinant; tags: N-terminal GST; dsDNA, one strand shown. The method in brief:
as §1

Experiment [14] deals with ELF4 (Homo sapiens, UniProt Q99607 1-663). Conditions: protein: recombinant; tags: N-terminal GST; dsDNA, one strand shown. The method in brief: as §1
Chain of ELF4 (Q99607 whole entry): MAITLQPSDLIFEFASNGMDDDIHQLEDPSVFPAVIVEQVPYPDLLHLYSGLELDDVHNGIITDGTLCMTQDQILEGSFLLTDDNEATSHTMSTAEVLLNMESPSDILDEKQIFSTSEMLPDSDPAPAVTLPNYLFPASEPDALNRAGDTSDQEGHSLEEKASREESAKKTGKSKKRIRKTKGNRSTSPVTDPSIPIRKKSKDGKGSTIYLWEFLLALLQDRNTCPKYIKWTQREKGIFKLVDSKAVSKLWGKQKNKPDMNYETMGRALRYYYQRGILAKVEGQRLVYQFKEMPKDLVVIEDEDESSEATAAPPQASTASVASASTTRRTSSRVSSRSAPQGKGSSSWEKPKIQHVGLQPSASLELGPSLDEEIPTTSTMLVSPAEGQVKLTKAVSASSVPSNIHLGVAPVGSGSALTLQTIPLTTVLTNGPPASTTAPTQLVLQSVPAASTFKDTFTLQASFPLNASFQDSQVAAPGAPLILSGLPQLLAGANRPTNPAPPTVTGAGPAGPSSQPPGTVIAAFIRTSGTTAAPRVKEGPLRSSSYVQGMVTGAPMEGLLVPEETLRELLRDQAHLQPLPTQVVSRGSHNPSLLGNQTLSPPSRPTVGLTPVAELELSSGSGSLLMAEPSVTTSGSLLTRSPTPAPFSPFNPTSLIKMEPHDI
Experiment [15] addresses T9, ELK4 (Homo sapiens, UniProt P28324-2 1-405).
T9 sequence: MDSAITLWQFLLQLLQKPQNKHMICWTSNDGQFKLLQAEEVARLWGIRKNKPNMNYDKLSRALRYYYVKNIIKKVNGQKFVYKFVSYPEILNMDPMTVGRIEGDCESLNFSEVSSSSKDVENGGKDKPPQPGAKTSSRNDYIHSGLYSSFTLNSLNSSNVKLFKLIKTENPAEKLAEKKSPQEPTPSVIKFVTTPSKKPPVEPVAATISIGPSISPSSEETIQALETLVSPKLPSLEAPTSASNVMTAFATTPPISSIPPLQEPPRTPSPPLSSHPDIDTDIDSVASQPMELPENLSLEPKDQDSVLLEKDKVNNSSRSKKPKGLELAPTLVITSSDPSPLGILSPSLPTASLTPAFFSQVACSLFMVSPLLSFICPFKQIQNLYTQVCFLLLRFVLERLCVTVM
Conditions: protein: recombinant; tags: N-terminal GST; dsDNA, one strand shown. The method in brief:
as §1

In experiment [16] the target is T10, ETV2 (Homo sapiens, UniProt O00321 1-342).
T10 sequence: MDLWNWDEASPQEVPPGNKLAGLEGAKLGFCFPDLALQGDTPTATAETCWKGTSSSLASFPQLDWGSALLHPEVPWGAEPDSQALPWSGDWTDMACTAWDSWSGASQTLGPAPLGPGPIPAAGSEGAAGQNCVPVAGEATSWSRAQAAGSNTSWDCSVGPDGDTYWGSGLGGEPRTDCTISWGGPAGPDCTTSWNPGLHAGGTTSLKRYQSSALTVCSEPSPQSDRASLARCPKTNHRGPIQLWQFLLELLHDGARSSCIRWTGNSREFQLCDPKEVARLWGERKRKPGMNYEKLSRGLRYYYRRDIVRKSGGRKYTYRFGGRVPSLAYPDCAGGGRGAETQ
Conditions: protein: recombinant; tags: N-terminal GST; dsDNA, one strand shown. In short, it runs like this: as §1

The target of experiment [17] is T11, ELF3 (Homo sapiens, UniProt P78545 1-371).
T11 sequence: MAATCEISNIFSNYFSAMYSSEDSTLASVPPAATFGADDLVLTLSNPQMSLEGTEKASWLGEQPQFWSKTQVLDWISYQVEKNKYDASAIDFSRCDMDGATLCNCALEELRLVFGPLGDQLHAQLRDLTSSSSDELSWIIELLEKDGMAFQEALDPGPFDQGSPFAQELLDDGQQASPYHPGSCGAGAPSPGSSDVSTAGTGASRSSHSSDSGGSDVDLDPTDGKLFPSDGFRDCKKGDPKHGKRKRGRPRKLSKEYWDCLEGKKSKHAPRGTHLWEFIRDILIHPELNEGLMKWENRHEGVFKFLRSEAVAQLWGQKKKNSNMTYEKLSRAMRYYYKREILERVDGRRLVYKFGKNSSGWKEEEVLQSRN
Conditions: protein: recombinant; tags: N-terminal GST; dsDNA, one strand shown. In short, it runs like this:
as §1

The target of experiment [18] is CRX (Homo sapiens, UniProt O43186 1-299). Conditions: protein: recombinant; tags: N-terminal GST; dsDNA, one strand shown. The method in brief:
as §1

The target of experiment [19] is ETV1 (Homo sapiens, UniProt P50549 1-477). To be noted: protein: recombinant; tags: N-terminal GST; dsDNA, one strand shown. The method in brief: as §1
Chain of ETV1 (P50549 whole entry): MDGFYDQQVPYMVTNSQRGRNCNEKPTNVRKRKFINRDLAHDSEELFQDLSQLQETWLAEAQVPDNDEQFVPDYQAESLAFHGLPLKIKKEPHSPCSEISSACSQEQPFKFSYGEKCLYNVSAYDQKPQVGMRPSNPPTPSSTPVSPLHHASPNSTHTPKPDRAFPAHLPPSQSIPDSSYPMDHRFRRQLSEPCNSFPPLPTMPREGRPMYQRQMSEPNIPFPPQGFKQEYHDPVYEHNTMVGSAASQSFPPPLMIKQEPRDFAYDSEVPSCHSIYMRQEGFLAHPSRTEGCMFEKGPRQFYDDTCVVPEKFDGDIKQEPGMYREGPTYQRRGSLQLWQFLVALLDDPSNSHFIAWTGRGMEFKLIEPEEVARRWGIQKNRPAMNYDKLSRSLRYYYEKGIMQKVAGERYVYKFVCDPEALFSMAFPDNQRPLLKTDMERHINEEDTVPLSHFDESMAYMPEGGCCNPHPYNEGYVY

Chain of ETV5 (P41161 whole entry): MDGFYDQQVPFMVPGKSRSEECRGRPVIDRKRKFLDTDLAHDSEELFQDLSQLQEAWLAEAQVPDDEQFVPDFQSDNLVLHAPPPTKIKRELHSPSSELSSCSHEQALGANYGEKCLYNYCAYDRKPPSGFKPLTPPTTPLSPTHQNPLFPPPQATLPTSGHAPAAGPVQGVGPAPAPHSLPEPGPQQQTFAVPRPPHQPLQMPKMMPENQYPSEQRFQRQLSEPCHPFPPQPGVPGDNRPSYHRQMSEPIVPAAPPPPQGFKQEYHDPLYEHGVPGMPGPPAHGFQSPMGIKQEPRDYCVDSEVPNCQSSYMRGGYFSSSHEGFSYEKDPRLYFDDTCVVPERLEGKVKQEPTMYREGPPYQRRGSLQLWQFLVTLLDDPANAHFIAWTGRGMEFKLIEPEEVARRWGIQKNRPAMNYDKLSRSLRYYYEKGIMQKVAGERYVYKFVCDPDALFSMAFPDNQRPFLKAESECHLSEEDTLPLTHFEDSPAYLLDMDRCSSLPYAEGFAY
Chain of ELF1 (P32519 whole entry): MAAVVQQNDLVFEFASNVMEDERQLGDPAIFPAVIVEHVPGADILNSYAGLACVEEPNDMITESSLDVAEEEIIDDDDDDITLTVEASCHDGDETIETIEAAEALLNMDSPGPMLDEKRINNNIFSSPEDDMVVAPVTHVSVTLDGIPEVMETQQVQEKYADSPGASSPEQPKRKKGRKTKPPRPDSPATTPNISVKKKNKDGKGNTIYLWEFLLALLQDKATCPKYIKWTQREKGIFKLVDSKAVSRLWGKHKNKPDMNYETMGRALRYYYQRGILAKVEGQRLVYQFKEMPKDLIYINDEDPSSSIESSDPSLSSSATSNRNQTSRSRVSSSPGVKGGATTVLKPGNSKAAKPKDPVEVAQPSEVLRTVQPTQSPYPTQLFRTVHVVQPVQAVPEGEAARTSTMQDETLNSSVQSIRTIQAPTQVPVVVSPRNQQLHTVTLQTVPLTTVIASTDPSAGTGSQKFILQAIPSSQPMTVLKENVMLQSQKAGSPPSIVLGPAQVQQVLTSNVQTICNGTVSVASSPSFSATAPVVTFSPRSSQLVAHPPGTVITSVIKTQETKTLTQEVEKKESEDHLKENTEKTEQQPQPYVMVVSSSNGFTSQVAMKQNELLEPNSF
Chain of CRX (O43186 whole entry): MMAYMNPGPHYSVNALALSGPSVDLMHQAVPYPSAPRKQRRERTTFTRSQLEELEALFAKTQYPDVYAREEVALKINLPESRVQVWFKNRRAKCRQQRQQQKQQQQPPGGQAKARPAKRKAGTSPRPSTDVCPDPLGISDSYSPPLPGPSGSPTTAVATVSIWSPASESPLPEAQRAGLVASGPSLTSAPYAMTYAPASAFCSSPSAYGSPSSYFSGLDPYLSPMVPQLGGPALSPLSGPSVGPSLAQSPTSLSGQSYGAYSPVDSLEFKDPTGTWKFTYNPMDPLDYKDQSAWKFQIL
Chain of SPIB (Q01892 whole entry): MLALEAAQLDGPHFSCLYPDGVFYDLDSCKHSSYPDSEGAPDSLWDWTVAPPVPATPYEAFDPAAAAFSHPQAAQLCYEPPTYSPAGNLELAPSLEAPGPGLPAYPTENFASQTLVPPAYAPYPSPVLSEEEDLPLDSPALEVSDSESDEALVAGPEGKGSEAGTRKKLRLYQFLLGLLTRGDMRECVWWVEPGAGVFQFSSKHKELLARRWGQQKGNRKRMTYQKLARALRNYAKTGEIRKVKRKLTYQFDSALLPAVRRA

With AGAAGC, the binding signal is 1.11 fold enrichment (6-mer frequency, TF over GST control) in [1]; 1.15 fold enrichment (6-mer frequency, TF over GST control) in experiment [2]; 1.12 fold enrichment (6-mer frequency, TF over GST control) in experiment [3]; 1.16 fold enrichment (6-mer frequency, TF over GST control) in experiment [4]; 1.08 fold enrichment (6-mer frequency, TF over GST control) in experiment [5]; 1.21 fold enrichment (6-mer frequency, TF over GST control) in experiment [6]. In addition, the binding signal is 1.22 fold enrichment (6-mer frequency, TF over GST control) in experiment [7]; 1.15 fold enrichment (6-mer frequency, TF over GST control) in experiment [8]; 1.1 fold enrichment (6-mer frequency, TF over GST control) in [9]; 1.14 fold enrichment (6-mer frequency, TF over GST control) in [10]; 1.12 fold enrichment (6-mer frequency, TF over GST control) in experiment [11]; 1.96 fold enrichment (6-mer frequency, TF over GST control) in experiment [12]. Moreover, the binding signal in experiment [13] is 1.28 fold enrichment (6-mer frequency, TF over GST control); in [14] it was 1.13 fold enrichment (6-mer frequency, TF over GST control); in experiment [15] it was 1.07 fold enrichment (6-mer frequency, TF over GST control); in experiment [16], 1.22 fold enrichment (6-mer frequency, TF over GST control); in experiment [17], 1.09 fold enrichment (6-mer frequency, TF over GST control); in experiment [18] it was 1.32 fold enrichment (6-mer frequency, TF over GST control). Moreover, the binding signal in experiment [19] was 1.11 fold enrichment (6-mer frequency, TF over GST control).
